# Test results from PubChem BioAssay (Tox21).
# Several values for one entry are separate records, joined by “and”; a condition that tells them apart may be missing. Equal values may be shown once. Unmarked numbers belong to inactive results. Records with an inconclusive call do not appear. A call without a number means that no potency is given here. Activity calls are given as the source filed them. Unless noted, the call rests on the fitted dose curve; in most records, active means well fitted curve in the direction sought with a large enough effect in the repeat runs; inconclusive means weak or mixed curves; inactive means no such curve, though single readings can be large; an effect the other way counts as inactive or inconclusive.
# Key:
# [1] = qHTS assay for small molecule agonists of the p53 signaling pathway (AID 651631; calls by dose curve; further: nearly all actives have a fitted effect of over 15% in size; further: potency means the concentration at half of the fitted maximal effect)
# How it was run: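 Stably transfected HCT-116 cells (beta-lactamase behind p53 response elements) get compounds after a 5 h settling period; 16 h later at 37 °C, FRET substrate is loaded and fluorescence read after 2 h.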
# [2] = qHTS assay for small molecules that induce genotoxicity in human embryonic kidney cells expressing luciferase-tagged ATAD5 (AID 651632); further: nearly all actives have a fitted effect of over 15% in size; further: potency means the concentration at half of the fitted maximal effect
# How it was run: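 HEK293T cells carrying a luciferase reporter tagged to ATAD5 were exposed to compound or DMSO vehicle for 16 hr at 37C, 5% CO2. Amplite was added, and after 30 min at room temperature luciferase activity was read as a marker of ATAD5 induction.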
# [3] = qHTS assay for small molecule agonists of the p53 signaling pathway - cell viability (AID 651633; calls by dose curve;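 further: p53RE-bla HCT reporter cells with a stable beta-lactamase p53 reporter; series mostly up to about 83 µM; nearly all actives have a fitted effect of over 30% in size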)
# How it was run: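 Viability counter-read: CellTiter-Glo luminescence (30 min, room temperature) in the same p53RE-bla plates. These plates had been exposed to compounds for 16 h at 37 C.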
# [4] = qHTS assay for small molecules that induce genotoxicity in human embryonic kidney cells expressing luciferase-tagged ATAD5 - cell viability (AID 651634; calls by dose curve; further: nearly all actives have a fitted effect of over 25% in size)
# How it was run: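 HEK293T cells expressing luciferase-tagged ATAD5 were exposed to compound or DMSO for 15.5 hr at 37C, 5% CO2. Viability was then read as live-cell protease activity by CellTiter-Fluor fluorescence after 30 min at 37C.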
# [5] = qHTS assay for small molecule disruptors of the mitochondrial membrane potential - cell viability (AID 720634; calls by dose curve;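 further: human HepG2 liver cancer cells; series mostly up to about 83 µM; nearly all actives have a fitted effect of over 20% in size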)
# How it was run: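 HepG2 cells seeded overnight at 37 C, then exposed to compound or DMSO for 1 hr at 37 C, 5% CO2. m-MPI dye added, then CellTiter-Glo for 30 min at room temperature; viability read as ATP luminescence.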
# [6] = qHTS assay to test for compound auto fluorescence at 590 nm (red) in HepG2 cells (AID 720674)
# How it was run: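 We screened compounds on adherent HepG2 cells, incubating them for an hour at 37 C in 5% CO2 before reading emission at 590 nm under 540 nm excitation; values reflect equivalence to Rose Bengal sodium fluorescence.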
# [7] = qHTS assay to test for compound auto fluorescence at 535 nm (green) in HepG2 cells (AID 720675)
# [8] = qHTS assay to test for compound auto fluorescence at 460 nm (blue) in HEK293 cells (AID 720678)
# How it was run: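 HEK293 cells (2,000/well, medium with 10% dialyzed FBS) attached 4-5 hr, then exposed to compound overnight at 37C, 5% CO2. Blue fluorescence read at 405/460 nm, with triamterene as reference fluorophore.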
# [9] = qHTS assay to test for compound auto fluorescence at 590 nm (red) in HEK293 cells (AID 720679)
# How it was run: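 HEK293 cells (2,000/well, 10% dialyzed FBS) attached 4-5 hr, then dosed with compound or DMSO and incubated overnight at 37C, 5% CO2. Red fluorescence read at 540/590 nm, Rose Bengal sodium as reference fluorophore.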
# [10] = qHTS assay for small molecule disruptors of the mitochondrial membrane potential (AID 720635); further: potency means the concentration at half of the fitted maximal effect
# How it was run: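 Mitochondrial membrane potential tracked with Mito-MPS dye, red aggregates (ex 540/em 590 nm) against green monomers (ex 490/em 535 nm). Compound treatment 1 hr at 37C, dye 30 min in HepG2.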
SMILES,Potency [1],Potency [2],Potency [3],Potency [4],Potency [5],outcome [6],outcome [7],Potency [8],outcome [9],"fluorescence, relative to Rose Bengal [6]","fluorescence, % of fluorescein control [7]","fluorescence, % of triamterene [8]","fluorescence, % of fluorescent control [9]",Potency [10],"ratio activity, negative = MMP loss [10]"
C1=Cc2ccccc2C1,inactive,inactive,inactive,inactive,inactive,inactive,inactive,inactive,inactive,,,,,,
C=CC(C)(CCC=C(C)C)OC(=O)c1ccccc1 (stereo unspecified),inactive,inactive,inactive,inactive,inactive,inactive,inactive,inactive,inactive,,,,,,
CC1CCc2cc(F)cc3c(=O)c(C(=O)O)cn1c23 (stereo unspecified),inactive,inactive,inactive,inactive,inactive,inactive,inactive,inactive,,,,,,,
CC1=CC(=O)/C(=C(/C)O)C(=O)O1,inactive,inactive,inactive,inactive,inactive,inactive,inactive,inactive,inactive,,,,,,
Cc1cccc(OCCOc2cccc(C)c2)c1,inactive,inactive,inactive,inactive,inactive,inactive,inactive,inactive,inactive,,,,,,
CC(C)c1cccc(C(C)C)c1NC(=O)NS(=O)(=O)c1cc(C(C)(C)O)co1,inactive,inactive,inactive,inactive,inactive,inactive,inactive,inactive,inactive,,,,,,
Oc1ccc(C(O)CNCCCCCCNCC(O)c2ccc(O)c(O)c2)cc1O (stereo unspecified),inactive,inactive,inactive,inactive,inactive,,inactive,,inactive,,,,,,
CC[C@H](C)[C@@H](C(=O)O)n1sc2ccccc2c1=O,inactive,inactive,inactive,inactive,inactive,,inactive,inactive,inactive,,,,,,
C#CCOC(=O)[C@@H](C)Oc1ccc(Oc2ncc(Cl)cc2F)cc1,inactive,inactive,inactive,inactive,,inactive,inactive,inactive,inactive,,,,,,
O=C(c1ccc(O)cc1)c1ccc(O)cc1,inactive,inactive,inactive,inactive,inactive,,inactive,inactive,,,,,,,
CC[C@H](C)[C@H](N)C(=O)O,inactive,inactive,inactive,inactive,inactive,inactive,inactive,inactive,,,,,,,
CCCCCc1ccc(N)cc1,inactive,inactive,inactive,inactive,inactive,inactive,inactive,inactive,inactive,,,,,,
Cc1ccc2c(ccc3ccccc32)c1,inactive,inactive,inactive,inactive,,inactive,inactive,inactive,,,,,,,
CCCCOC(=O)c1ccccc1C(=O)OCC(CC)CCCC (stereo unspecified),54.5 µM (active),inactive,inactive,inactive,,inactive,inactive,,inactive,,,,,,
COCCO,inactive,inactive,inactive,inactive,inactive,,inactive,inactive,inactive,,,,,,
C=CC[N+]1([C@H]2C[C@H]3[C@@H]4CC[C@H]5C[C@H](OC(C)=O)[C@@H](N6CCCCC6)C[C@]5(C)[C@H]4CC[C@]3(C)[C@H]2OC(=O)CC)CCCCC1,inactive,inactive,inactive,inactive,inactive,inactive,inactive,inactive,inactive,,,,,,
CN(C)C/C=C(/c1ccc(Br)cc1)c1cccnc1,inactive,inactive,inactive,inactive,inactive,inactive,inactive,,inactive,,,,,,
CC(=O)N(O)CCCCCNC(=O)CCC(=O)N(O)CCCCCNC(=O)CCC(=O)N(O)CCCCCN,inactive,inactive,inactive,inactive,inactive,,,,,0.119% [at 18.6 µM],-0.0519% [at 18.6 µM],-0.0021% [at 18.6 µM],-0.043% [at 18.6 µM],,
O=C=NC1CCC(CC2CCC(N=C=O)CC2)CC1 (stereo unspecified),inactive,inactive,inactive,inactive,inactive,inactive,inactive,,inactive,,,,,,
CN1CCN(C2=Nc3ccccc3Sc3ccc(Cl)cc32)CC1,inactive,inactive,inactive,inactive,inactive,,inactive,inactive,,,,,,,
CCCCCCCCCC=O,inactive,inactive,inactive,inactive,inactive,inactive,inactive,inactive,inactive,,,,,,
Cl/C(=C\n1cncn1)c1ccc(Cl)cc1Cl,inactive,inactive,inactive,inactive,inactive,inactive,inactive,inactive,inactive,,,,,,
Nc1cnn([C@@H]2O[C@H](CO)[C@@H](O)[C@H]2O)c(=O)n1,1.94 µM (active),inactive,inactive,inactive,inactive,,inactive,inactive,inactive,,,,,,
Cc1cc(NC(=O)C(=O)O)cc(C)c1Oc1ccc(O)c2c1CCC2,inactive,inactive,inactive,inactive,inactive,inactive,inactive,inactive,inactive,,,,,,
O=C(C(=O)c1ccc(Br)cc1)c1ccc(Br)cc1,inactive,inactive,inactive,inactive,inactive,,,,,,0.0081% [at 18.6 µM],0.126% [at 18.6 µM],0.203% [at 18.6 µM],,
N#Cc1c(F)cccc1F,inactive,inactive,inactive,inactive,inactive,inactive,inactive,inactive,inactive,,,,,,
CC(C)c1ccccc1C(C)C,inactive,inactive,inactive,inactive,inactive,inactive,inactive,inactive,inactive,,,,,,

SMILES,Potency [1],Potency [2],Potency [3],Potency [4],Potency [5],outcome [6],outcome [7],Potency [8],outcome [9],"fluorescence, relative to Rose Bengal [6]","fluorescence, % of fluorescein control [7]","fluorescence, % of triamterene [8]","fluorescence, % of fluorescent control [9]",Potency [10],"ratio activity, negative = MMP loss [10]"
CC(=O)c1ccc2c(c1)[C@H](NC(=O)c1ccc(F)cc1)[C@@H](O)C(C)(C)O2,inactive,inactive,inactive,inactive,inactive,inactive,inactive,inactive,inactive,,,,,,
CCOc1cc(OCC)c(C(=O)CCC(=O)O)cc1OCC,inactive,inactive,inactive,inactive,inactive,inactive,inactive,inactive,inactive,,,,,,
CC1(C)[C@H]2CC[C@]1(C)[C@H](O)C2,inactive,inactive,,inactive,inactive,,inactive,inactive,inactive,,,,,inactive,
Cc1c(Cn2ccnc2)c2ccccc2n1CCC(=O)O,inactive,inactive,,inactive,inactive,,inactive,inactive,inactive,,,,,inactive,
O=C(O)C1CCC(C(=O)O)CC1 (stereo unspecified),inactive,inactive,inactive,,inactive,inactive,inactive,inactive,inactive,,,,,,
C=C(C)C(=O)OC(C)C,inactive,inactive,inactive,,inactive,inactive,inactive,,,,,,,,
O=C(O)COC(=O)Cc1ccccc1Nc1c(Cl)cccc1Cl,inactive,inactive,inactive,,inactive,,,,,0.242% [at 18.6 µM],-0.151% [at 18.6 µM],0.0454% [at 18.6 µM],-0.0045% [at 18.6 µM],,
Cc1cc(CC(=O)O)c(C)n1-c1ccc(Cl)cc1,inactive,inactive,inactive,,inactive,inactive,inactive,inactive,inactive,,,,,inactive,
CC(=O)/C(C)=C/C1C(C)=CCCC1(C)C (stereo unspecified),inactive,inactive,,inactive,inactive,,inactive,,inactive,,,,,inactive,
CC(=O)CC(=O)c1ccccc1,inactive,inactive,,inactive,inactive,inactive,inactive,inactive,,,,,,inactive,
CCN(CCO)CCCC(C)Nc1ccnc2cc(Cl)ccc12 (stereo unspecified),inactive,inactive,,inactive,inactive,inactive,inactive,inactive,inactive,,,,,inactive,
CC1=CCC(C(C)C)C=C1 (stereo unspecified),inactive,inactive,inactive,,,,inactive,inactive,inactive,,,,,,
CCCCCCOC(=O)CCC,inactive,inactive,,inactive,inactive,inactive,inactive,inactive,inactive,,,,,inactive,
COc1ccc(C(C)=O)cc1,inactive,inactive,,inactive,inactive,inactive,inactive,inactive,inactive,,,,,,
COCCOCCOCCOCCOC,inactive,inactive,,inactive,inactive,inactive,inactive,inactive,inactive,,,,,inactive,
CC(=O)O[C@H]1C[C@@H]2CC[C@@H]3[C@H](CC[C@@]4(C)[C@H]3C[C@H]([N+]3(C)CCCCC3)[C@@H]4OC(C)=O)[C@@]2(C)C[C@@H]1N1CCCCC1,inactive,inactive,inactive,,inactive,inactive,inactive,inactive,inactive,,,,,inactive,
CC(C)(C)c1ccc(S)cc1,inactive,inactive,,inactive,inactive,inactive,inactive,inactive,inactive,,,,,inactive,
CN(C)CCCOc1nn(Cc2ccccc2)c2ccccc12,inactive,inactive,,inactive,inactive,,,,,-0.438% [at 18.6 µM],-0.0147% [at 18.6 µM],-0.0099% [at 18.6 µM],,,
O=C(O)c1cccc(N(Cc2cccnc2)c2ccc(OC(F)F)c(OC(F)F)c2)c1,inactive,inactive,inactive,,inactive,inactive,inactive,inactive,inactive,,,,,,
CCCCCCc1ccc(N)cc1,inactive,inactive,,inactive,inactive,inactive,inactive,inactive,inactive,,,,,,
CCC(C)N(C)C(=O)c1cc2ccccc2c(-c2ccccc2Cl)n1 (stereo unspecified),inactive,inactive,inactive,,inactive,inactive,inactive,inactive,inactive,,,,,inactive,
O=C(O)Cc1sc(-c2ccccc2)nc1-c1ccc(Cl)cc1,inactive,inactive,,inactive,inactive,inactive,inactive,,inactive,,,,,24.8 µM (active) and 23.7 µM (active) and 26.6 µM (active),
CCN(CC)C(C)=O,inactive,inactive,,inactive,inactive,,inactive,inactive,,,,,,inactive,
NC[C@H]1O[C@H](O[C@H]2[C@H](O)[C@@H](O[C@H]3O[C@H](CO)[C@@H](O)[C@H](N)[C@H]3O)[C@H](N)C[C@@H]2N)[C@H](O)[C@@H](O)[C@@H]1O,inactive,inactive,,inactive,inactive,,,,,-0.029% [at 18.6 µM] and 0.338% [at 3.72 µM],-0.0979% [at 18.6 µM] and 0.0187% [at 3.72 µM],0.0195% [at 18.6 µM] and -0.0441% [at 3.72 µM],0.0121% [at 18.6 µM] and -0.0907% [at 3.72 µM],,0.685% [at 8.08 µM]
Nc1ccc(C(=O)Nc2ccccc2N)cc1,10.6 µM (active),8.41 µM (active),,inactive,inactive,inactive,inactive,inactive,inactive,,,,,13.3 µM (active),
CCCCOc1cc(C(=O)OCCN(CC)CC)ccc1N,inactive,inactive,inactive,,inactive,,,,,-0.373% [at 18.6 µM],-0.0083% [at 18.6 µM],0.0068% [at 18.6 µM],0.112% [at 18.6 µM],,
